# Columns and labels:
# Assay in all cases: DAPPL (digital affinity profiling via proximity ligation, sequencing); 10 mM Tris-HCl pH 7.5, 50 mM NaCl, 1 mM DTT, 4% glycerol, room temperature, 30 min; GST-TFs on glutathione beads, 16-mer random dsDNA library, 0.1% formaldehyde crosslink after washing; high values mean tight binding
# FLI1 = biological target: T1, FLI1 (Homo sapiens, UniProt Q01543 1-452); settings: protein: recombinant; tags: N-terminal GST; dsDNA, one strand shown
# T1 sequence: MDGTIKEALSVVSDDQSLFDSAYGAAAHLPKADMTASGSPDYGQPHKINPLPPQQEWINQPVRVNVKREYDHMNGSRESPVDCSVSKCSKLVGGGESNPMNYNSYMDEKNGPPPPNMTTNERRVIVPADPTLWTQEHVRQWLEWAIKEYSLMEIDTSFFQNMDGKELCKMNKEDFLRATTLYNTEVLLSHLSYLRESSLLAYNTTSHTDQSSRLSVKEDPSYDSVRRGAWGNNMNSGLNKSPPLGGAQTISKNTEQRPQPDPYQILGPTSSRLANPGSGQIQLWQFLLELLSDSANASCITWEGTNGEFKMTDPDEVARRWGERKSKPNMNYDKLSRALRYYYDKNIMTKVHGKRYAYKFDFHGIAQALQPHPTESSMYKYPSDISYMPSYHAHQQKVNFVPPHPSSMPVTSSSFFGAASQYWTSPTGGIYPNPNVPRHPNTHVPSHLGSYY
# Outline: (§1)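 Human transcription factors were made in yeast as GST fusions, captured on glutathione beads and barcoded with DNA. With a tag-only sample included, the pool was incubated with 200 nmole of a random double-stranded 16-mer DNA library in Tris/NaCl/DTT/glycerol buffer at room temperature for 30 min, then crosslinked with 0.1% formaldehyde after washing, ligated by proximity, amplified and sequenced. For binding signal, each hexamer's read frequency for a factor is divided by its frequency for the tag-only sample.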
# ELK1 = biological target: T2, ELK1 (Homo sapiens, UniProt P19419 1-428); settings: protein: recombinant; tags: N-terminal GST; dsDNA, one strand shown
# T2 sequence: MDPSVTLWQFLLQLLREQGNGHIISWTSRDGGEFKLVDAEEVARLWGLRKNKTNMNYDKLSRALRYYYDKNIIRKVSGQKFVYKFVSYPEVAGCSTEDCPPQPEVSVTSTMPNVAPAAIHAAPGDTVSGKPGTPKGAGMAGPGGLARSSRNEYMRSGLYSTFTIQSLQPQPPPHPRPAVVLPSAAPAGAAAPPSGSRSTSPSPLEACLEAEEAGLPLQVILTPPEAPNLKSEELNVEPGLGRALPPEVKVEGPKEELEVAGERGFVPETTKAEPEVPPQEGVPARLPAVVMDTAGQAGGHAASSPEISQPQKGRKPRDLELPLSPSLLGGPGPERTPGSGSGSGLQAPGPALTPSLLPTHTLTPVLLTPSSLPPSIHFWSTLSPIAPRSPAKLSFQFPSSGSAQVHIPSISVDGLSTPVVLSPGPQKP
# Outline: as §1
# GABPA = biological target: T3, GABPA (Homo sapiens, UniProt Q06546 1-454); settings: protein: recombinant; tags: N-terminal GST; dsDNA, one strand shown
# T3 sequence: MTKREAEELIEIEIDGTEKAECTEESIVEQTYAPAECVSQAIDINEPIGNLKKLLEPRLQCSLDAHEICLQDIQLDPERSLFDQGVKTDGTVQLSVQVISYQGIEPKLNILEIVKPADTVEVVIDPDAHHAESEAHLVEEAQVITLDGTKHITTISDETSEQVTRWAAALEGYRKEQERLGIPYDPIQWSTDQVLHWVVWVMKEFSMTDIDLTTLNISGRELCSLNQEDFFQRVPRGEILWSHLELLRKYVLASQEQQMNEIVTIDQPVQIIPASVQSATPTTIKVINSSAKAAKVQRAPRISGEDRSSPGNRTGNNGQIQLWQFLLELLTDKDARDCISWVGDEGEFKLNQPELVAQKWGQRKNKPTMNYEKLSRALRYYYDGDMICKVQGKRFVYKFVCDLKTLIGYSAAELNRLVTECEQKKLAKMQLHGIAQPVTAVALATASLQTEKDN
# Outline: as §1
# ERG = biological target: T4, ERG (Homo sapiens, UniProt P11308 1-479); settings: protein: recombinant; tags: N-terminal GST; dsDNA, one strand shown
# T4 sequence: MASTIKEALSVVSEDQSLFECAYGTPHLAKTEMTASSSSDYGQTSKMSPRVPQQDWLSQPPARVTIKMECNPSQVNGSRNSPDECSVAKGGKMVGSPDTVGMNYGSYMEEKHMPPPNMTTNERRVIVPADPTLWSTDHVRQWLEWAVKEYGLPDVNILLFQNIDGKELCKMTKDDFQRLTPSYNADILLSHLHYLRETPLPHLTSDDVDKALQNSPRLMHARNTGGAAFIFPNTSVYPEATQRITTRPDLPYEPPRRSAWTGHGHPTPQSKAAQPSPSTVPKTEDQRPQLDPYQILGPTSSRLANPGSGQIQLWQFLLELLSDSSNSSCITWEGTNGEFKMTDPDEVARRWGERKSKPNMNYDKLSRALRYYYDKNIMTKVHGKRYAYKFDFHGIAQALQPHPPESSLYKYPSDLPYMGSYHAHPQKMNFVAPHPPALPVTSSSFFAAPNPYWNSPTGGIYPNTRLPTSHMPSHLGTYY
# Outline: as §1
# ELF1 = ELF1 (Homo sapiens, UniProt P32519 1-619); settings: protein: recombinant; tags: N-terminal GST; dsDNA, one strand shown
# Sequence of ELF1 (P32519 whole entry): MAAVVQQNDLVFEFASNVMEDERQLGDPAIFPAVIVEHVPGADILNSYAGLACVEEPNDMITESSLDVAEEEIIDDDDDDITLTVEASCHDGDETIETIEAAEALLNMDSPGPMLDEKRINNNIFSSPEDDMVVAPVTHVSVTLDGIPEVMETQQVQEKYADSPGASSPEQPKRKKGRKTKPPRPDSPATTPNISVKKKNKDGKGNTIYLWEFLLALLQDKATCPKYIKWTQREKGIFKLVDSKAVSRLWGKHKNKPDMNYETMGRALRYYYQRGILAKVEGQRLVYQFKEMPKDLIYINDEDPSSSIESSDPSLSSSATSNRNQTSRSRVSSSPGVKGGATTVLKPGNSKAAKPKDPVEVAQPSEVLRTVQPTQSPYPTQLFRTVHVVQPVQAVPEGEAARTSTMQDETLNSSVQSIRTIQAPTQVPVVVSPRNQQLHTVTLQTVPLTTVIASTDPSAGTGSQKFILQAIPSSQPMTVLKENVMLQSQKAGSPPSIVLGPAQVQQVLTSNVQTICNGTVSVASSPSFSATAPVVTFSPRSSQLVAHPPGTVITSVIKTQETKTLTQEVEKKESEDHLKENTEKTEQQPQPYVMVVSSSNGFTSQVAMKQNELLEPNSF
# Outline: as §1
# EHF = biological target: T5, EHF (Homo sapiens, UniProt Q9NZC4 1-300); settings: protein: recombinant; tags: N-terminal GST; dsDNA, one strand shown
# T5 sequence: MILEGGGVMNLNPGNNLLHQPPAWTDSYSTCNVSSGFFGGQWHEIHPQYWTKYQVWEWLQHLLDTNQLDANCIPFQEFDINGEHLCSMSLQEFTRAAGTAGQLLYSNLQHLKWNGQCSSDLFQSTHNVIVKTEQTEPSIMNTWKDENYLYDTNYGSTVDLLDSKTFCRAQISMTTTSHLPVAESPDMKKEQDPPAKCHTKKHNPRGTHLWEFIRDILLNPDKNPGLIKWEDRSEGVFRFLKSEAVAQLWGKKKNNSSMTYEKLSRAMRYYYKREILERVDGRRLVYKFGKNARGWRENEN
# Outline: as §1
# SPI1 = SPI1 (Homo sapiens, UniProt P17947 1-270); settings: protein: recombinant; tags: N-terminal GST; dsDNA, one strand shown
# Outline: as §1
# SPIB = SPIB (Homo sapiens, UniProt Q01892 1-262); settings: protein: recombinant; tags: N-terminal GST; dsDNA, one strand shown
# Sequence of SPIB (Q01892 whole entry): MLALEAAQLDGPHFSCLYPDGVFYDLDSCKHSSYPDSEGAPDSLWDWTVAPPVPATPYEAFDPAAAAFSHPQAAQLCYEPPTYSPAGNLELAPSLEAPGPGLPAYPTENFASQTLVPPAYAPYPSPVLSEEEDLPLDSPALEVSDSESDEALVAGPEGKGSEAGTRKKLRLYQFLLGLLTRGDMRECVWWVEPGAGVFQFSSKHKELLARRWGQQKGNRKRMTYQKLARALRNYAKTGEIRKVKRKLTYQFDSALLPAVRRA
# Outline: as §1
# ELK3 = biological target: T6, ELK3 (Homo sapiens, UniProt P41970 1-407); settings: protein: recombinant; tags: N-terminal GST; dsDNA, one strand shown
# T6 sequence: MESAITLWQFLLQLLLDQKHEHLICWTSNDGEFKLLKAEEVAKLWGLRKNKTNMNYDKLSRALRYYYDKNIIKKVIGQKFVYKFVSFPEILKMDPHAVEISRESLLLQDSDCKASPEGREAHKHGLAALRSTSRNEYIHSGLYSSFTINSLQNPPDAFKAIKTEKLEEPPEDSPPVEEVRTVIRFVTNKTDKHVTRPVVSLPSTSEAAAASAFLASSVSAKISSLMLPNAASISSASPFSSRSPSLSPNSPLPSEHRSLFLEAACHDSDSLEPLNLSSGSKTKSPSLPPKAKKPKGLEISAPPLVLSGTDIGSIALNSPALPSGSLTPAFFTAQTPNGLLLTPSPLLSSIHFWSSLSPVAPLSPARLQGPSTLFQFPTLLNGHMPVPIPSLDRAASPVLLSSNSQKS
# Outline: as §1
# FEV = biological target: T7, FEV (Homo sapiens, UniProt Q99581 1-238); settings: protein: recombinant; tags: N-terminal GST; dsDNA, one strand shown
# T7 sequence: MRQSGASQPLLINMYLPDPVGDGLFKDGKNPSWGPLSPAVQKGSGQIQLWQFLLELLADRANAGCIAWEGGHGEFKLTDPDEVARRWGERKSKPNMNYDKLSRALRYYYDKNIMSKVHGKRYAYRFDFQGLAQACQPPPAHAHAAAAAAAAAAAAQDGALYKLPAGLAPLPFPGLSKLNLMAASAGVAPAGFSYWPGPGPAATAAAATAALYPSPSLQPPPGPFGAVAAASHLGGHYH
# Outline: as §1
# ETV5 = ETV5 (Homo sapiens, UniProt P41161 1-510); settings: protein: recombinant; tags: N-terminal GST; dsDNA, one strand shown
# Sequence of ETV5 (P41161 whole entry): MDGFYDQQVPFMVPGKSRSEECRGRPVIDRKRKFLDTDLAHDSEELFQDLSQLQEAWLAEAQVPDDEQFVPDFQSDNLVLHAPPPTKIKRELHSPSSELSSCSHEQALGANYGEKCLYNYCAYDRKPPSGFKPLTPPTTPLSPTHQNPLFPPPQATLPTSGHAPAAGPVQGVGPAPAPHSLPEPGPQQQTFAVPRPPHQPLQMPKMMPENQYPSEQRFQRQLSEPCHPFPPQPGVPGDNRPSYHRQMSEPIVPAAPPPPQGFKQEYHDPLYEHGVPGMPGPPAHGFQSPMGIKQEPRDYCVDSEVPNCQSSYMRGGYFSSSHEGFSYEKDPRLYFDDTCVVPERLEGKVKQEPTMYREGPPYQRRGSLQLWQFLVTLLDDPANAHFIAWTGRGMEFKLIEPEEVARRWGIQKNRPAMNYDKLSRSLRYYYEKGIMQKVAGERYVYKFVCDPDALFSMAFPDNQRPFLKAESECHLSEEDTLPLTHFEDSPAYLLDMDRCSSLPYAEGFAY
# Outline: as §1
# HSF1 = HSF1 (Homo sapiens, UniProt Q00613 1-529); settings: protein: recombinant; tags: N-terminal GST; chain copies: 3; dsDNA, one strand shown
# Sequence of HSF1 (Q00613 whole entry): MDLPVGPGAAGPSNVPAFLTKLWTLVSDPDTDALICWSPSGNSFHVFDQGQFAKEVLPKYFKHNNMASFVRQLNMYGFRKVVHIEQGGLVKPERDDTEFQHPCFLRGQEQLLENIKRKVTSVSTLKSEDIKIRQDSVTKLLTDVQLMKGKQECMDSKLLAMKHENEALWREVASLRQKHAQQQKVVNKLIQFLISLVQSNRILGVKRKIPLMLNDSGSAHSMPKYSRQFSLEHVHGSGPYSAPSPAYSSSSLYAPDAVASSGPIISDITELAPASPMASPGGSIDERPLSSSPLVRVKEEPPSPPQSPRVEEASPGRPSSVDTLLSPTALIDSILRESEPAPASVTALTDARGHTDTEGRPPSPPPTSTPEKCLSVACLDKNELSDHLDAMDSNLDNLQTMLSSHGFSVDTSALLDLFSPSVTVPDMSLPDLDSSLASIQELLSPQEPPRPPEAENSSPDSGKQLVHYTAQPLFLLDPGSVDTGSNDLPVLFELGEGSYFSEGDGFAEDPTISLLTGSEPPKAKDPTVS
# Outline: as §1
# SPIC = biological target: T8, SPIC (Homo sapiens, UniProt Q8N5J4 1-248); settings: protein: recombinant; tags: N-terminal GST; dsDNA, one strand shown
# T8 sequence: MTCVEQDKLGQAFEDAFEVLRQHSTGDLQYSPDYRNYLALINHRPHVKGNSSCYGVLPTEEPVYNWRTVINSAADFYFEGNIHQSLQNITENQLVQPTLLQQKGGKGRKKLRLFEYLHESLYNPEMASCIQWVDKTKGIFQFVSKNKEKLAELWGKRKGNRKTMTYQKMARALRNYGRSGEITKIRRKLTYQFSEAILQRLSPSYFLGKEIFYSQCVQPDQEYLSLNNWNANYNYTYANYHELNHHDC
# Outline: as §1
# ELF4 = ELF4 (Homo sapiens, UniProt Q99607 1-663); settings: protein: recombinant; tags: N-terminal GST; dsDNA, one strand shown
# Sequence of ELF4 (Q99607 whole entry): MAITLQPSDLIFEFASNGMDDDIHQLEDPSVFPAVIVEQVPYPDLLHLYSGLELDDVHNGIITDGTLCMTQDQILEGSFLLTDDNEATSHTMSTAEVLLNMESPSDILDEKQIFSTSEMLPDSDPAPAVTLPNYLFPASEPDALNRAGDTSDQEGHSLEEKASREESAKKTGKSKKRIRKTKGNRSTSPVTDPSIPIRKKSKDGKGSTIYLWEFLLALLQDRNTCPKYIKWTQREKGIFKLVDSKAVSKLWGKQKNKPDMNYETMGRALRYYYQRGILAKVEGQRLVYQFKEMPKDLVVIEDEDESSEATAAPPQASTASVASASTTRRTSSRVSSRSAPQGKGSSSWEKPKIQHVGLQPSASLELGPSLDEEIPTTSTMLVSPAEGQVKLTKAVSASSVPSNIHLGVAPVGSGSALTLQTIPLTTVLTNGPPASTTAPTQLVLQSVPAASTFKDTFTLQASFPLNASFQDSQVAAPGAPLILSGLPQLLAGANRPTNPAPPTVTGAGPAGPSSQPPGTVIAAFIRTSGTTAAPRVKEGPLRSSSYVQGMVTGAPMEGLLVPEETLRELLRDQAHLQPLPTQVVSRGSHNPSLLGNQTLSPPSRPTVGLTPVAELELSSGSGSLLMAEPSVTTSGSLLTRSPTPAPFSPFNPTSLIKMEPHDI
# Outline: as §1
# ELK4 = biological target: T9, ELK4 (Homo sapiens, UniProt P28324-2 1-405); settings: protein: recombinant; tags: N-terminal GST; dsDNA, one strand shown
# T9 sequence: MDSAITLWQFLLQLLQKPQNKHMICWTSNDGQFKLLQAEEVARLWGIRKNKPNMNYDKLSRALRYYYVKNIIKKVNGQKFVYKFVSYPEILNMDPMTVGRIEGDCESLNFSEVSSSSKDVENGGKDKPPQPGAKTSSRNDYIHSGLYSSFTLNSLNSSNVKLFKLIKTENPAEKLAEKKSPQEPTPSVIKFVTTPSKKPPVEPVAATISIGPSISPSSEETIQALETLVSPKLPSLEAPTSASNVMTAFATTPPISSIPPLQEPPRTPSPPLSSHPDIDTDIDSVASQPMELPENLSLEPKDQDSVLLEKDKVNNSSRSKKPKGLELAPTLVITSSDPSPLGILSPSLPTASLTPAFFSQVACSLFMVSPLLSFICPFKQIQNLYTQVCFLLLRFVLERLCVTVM
# Outline: as §1
# ETV2 = biological target: T10, ETV2 (Homo sapiens, UniProt O00321 1-342); settings: protein: recombinant; tags: N-terminal GST; dsDNA, one strand shown
# T10 sequence: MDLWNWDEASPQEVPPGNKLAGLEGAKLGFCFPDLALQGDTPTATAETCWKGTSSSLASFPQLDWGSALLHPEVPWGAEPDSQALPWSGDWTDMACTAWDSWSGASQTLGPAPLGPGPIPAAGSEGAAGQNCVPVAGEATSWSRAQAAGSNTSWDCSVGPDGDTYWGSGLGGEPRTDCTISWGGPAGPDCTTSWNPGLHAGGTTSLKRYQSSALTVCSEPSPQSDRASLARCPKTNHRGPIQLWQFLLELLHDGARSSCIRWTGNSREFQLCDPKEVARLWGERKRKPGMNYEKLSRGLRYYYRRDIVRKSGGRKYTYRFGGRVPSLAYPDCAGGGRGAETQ
# Outline: as §1
# ELF3 = biological target: T11, ELF3 (Homo sapiens, UniProt P78545 1-371); settings: protein: recombinant; tags: N-terminal GST; dsDNA, one strand shown
# T11 sequence: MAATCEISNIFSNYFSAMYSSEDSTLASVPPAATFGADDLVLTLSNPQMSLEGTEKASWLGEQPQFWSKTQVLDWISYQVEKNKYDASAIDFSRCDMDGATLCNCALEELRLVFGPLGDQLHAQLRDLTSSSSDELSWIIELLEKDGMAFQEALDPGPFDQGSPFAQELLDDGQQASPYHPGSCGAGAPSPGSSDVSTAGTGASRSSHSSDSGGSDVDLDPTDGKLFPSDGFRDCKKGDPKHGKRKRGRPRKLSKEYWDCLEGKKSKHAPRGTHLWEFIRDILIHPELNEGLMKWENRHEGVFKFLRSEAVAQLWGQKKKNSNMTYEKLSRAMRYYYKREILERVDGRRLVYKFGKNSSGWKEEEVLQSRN
# Outline: as §1
# CRX = CRX (Homo sapiens, UniProt O43186 1-299); settings: protein: recombinant; tags: N-terminal GST; dsDNA, one strand shown
# Sequence of CRX (O43186 whole entry): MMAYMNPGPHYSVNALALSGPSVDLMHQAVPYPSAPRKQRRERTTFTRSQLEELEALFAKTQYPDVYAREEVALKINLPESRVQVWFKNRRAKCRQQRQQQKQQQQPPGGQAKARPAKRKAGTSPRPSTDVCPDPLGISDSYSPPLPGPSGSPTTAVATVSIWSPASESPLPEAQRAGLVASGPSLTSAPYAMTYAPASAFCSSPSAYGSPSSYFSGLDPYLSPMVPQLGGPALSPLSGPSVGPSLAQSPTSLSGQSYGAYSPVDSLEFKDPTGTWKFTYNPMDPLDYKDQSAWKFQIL
# Outline: as §1
# ETV1 = ETV1 (Homo sapiens, UniProt P50549 1-477); settings: protein: recombinant; tags: N-terminal GST; dsDNA, one strand shown
# Sequence of ETV1 (P50549 whole entry): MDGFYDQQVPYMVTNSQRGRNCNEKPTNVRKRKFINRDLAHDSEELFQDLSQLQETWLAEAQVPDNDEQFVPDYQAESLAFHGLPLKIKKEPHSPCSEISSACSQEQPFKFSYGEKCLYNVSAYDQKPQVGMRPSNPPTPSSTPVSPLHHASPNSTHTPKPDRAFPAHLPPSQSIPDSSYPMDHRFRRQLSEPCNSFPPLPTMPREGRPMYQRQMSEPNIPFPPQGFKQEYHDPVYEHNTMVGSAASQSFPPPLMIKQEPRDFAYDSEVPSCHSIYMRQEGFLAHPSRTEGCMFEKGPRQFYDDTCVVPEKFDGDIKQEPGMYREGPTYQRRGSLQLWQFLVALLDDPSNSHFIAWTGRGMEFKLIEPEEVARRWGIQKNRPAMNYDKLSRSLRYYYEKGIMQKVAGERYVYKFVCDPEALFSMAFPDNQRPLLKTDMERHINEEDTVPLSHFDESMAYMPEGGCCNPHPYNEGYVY
# Outline: as §1
sequence,measurement,setting,value
TTGTCT,binding signal,FLI1,"1.29 fold enrichment (6-mer frequency, TF over GST control)"
same,binding signal,ELK1,"1.23 fold enrichment (6-mer frequency, TF over GST control)"
same,binding signal,GABPA,"1.33 fold enrichment (6-mer frequency, TF over GST control)"
same,binding signal,ERG,"1.15 fold enrichment (6-mer frequency, TF over GST control)"
same,binding signal,ELF1,"1.27 fold enrichment (6-mer frequency, TF over GST control)"
same,binding signal,EHF,"1.18 fold enrichment (6-mer frequency, TF over GST control)"
same,binding signal,SPI1,"1.19 fold enrichment (6-mer frequency, TF over GST control)"
same,binding signal,SPIB,"1.15 fold enrichment (6-mer frequency, TF over GST control)"
same,binding signal,ELK3,"1.31 fold enrichment (6-mer frequency, TF over GST control)"
same,binding signal,FEV,"1.24 fold enrichment (6-mer frequency, TF over GST control)"
same,binding signal,ETV5,"1.29 fold enrichment (6-mer frequency, TF over GST control)"
same,binding signal,HSF1,"1.14 fold enrichment (6-mer frequency, TF over GST control)"
same,binding signal,SPIC,"1.3 fold enrichment (6-mer frequency, TF over GST control)"
same,binding signal,ELF4,"1.18 fold enrichment (6-mer frequency, TF over GST control)"
same,binding signal,ELK4,"1.22 fold enrichment (6-mer frequency, TF over GST control)"
same,binding signal,ETV2,"1.27 fold enrichment (6-mer frequency, TF over GST control)"
same,binding signal,ELF3,"1.34 fold enrichment (6-mer frequency, TF over GST control)"
same,binding signal,CRX,"1.15 fold enrichment (6-mer frequency, TF over GST control)"
same,binding signal,ETV1,"1.2 fold enrichment (6-mer frequency, TF over GST control)"
